Screening data (PubChem BioAssay)
CF NFkB inh: inhibitors of cystic fibrosis induced NF-kB | inhibition, % at 5 µM | 360,000 compounds, 0.86% hits | AID 588850 | KKLEB NF-kB-GFP reporter, PAF-induced, GFP fluorescence overnight;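 active = at least 50% inhibition at 5 µM, scaled per plate between neutral and stimulator controls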;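 note: PAF is a Pseudomonas aeruginosa culture filtrate used as stimulus; plate controls were PAF-stimulated DMSO wells for no effect and unstimulated DMSO wells for full effect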
Peg3 promoter: inhibitors of Peg3 promoter. HeLa PEG-Prom luciferase reporter, luminescence, overnight. inhibition, % at 20 µM. 360,000 compounds, 1.7% hits. AID 588405;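 active = inhibition of at least 50% at 20 µM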
KKLEB tox: reduces viability of KKLEB cystic fibrosis airway cells. KKLEB CF airway cells viability, ATPlite luminescence, overnight; hits give low values; cells stimulated with P. aeruginosa culture filtrate. activity change (cytotoxicity), % at 5 µM. 360,000 compounds, 0.36% hits;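 active = corrected activity change at or below -50% at 5 µM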
ABHD5-PLIN5 inh: inhibitors of human ABHD5-perilipin-5 interaction; 360,000 compounds, 0.78% hits; inhibition, % at 4 µM; Q00G26+Q8WTS1; Split G. princeps luciferase complementation, luminescence, 4 h;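 active = inhibition above the mean inhibition across every tested compound plus 3 SD, cut at about 22% in these data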;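 note: 0% = DMSO only wells and the 100% control is not disclosed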
Target sequence (Q00G26 whole entry, looked up): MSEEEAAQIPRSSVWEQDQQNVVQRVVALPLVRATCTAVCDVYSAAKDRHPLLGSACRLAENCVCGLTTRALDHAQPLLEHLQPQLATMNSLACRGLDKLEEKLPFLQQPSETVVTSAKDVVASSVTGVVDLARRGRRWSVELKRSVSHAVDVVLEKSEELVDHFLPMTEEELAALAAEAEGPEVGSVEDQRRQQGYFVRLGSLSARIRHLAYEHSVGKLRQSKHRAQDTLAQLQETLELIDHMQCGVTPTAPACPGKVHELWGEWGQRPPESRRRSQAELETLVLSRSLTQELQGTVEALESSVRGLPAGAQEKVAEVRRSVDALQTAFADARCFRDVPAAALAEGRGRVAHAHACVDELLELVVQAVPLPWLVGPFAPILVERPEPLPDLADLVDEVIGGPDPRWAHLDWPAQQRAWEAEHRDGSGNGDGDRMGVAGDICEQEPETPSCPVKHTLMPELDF
Target sequence (Q8WTS1 whole entry, looked up): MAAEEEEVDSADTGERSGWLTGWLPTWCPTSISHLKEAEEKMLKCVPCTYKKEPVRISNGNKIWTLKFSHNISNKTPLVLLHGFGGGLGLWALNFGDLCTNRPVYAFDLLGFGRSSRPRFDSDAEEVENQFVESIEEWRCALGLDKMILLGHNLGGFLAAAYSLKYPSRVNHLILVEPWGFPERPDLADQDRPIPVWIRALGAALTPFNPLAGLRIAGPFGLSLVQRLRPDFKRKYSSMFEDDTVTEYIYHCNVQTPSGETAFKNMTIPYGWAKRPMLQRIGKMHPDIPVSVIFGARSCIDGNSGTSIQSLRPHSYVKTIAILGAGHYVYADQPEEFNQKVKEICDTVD
HIF-2a block: HIF-2a inhibition; 786-0 RCC cells HIF-2a reporter, luciferase luminescence, overnight; 360,000 compounds, 0.72% hits; inhibition, % at 18.8 µM;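 active = inhibition of the luminescence signal of 40% or more relative to plate controls, in a single-dose primary screen at 18.75 µM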
Mdm2-MdmX inh: human Mdm2/MdmX binding inhibition; SaOS-2 split-luciferase Mdm2/MdmX complementation, luminescence; AID 485346; 330,000 compounds, 3% hits; inhibition, % at 8 µM; O15151+Q00987;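 active = inhibition of at least 50% at 8 µM in the primary screen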
* marks the source's active call; other numbers are inactive results; / = no result shown; ! = not confirmed by another sample. This is a sample that favours compounds with a hit; in the whole collection about 4.6% have one here.

SMILES	CF NFkB inh	Peg3 promoter	KKLEB tox	ABHD5-PLIN5 inh	HIF-2a block	Mdm2-MdmX inh
O=C1Nc2ccccc2/C1=N\N=C\C1=C(N2CCOCC2)C(=C\c2ccccc2)/CC1	-6	77*	11	2	21	20
O=C(Nc1ccc2oc(-c3cccnc3)nc2c1)c1ccc([N+](=O)[O-])o1	89*	108*	-58*	1	24	/
CCN(CC)CCCNc1nc2ccccc2c2[nH]c3ccc(OC)cc3c12	13	99*	-17	-1	35	/
Cc1ccc(C)c(S(=O)(=O)N2CCN(C(=O)Cc3sc(C)nc3-c3ccc(F)cc3)CC2)c1	2	17	-8	2	5	/
C[C@@H]1CN([C@H](C)CO)C(=O)CCCn2nncc2CO[C@H]1CN(C)Cc1cccc(C(=O)O)c1	-20	-11	18	-3	8	/
O=C(N(c1ccccc1)c1ccccc1)N(c1ccccc1)c1ccccc1	2	35	13	3	28	30
N#CC1=C(N)n2c(s/c(=C\c3ccco3)c2=O)=C(C#N)C1c1ccco1 (stereo not drawn)	-43	5	5	23*	12	5
CCc1ccc(C2c3[nH]c4ccccc4c3CCN2C(=O)CN2CCN(CC)CC2)cc1 (stereo not drawn)	13	84*	-19	11	6	30
O=C(CC(Nc1ccc(Cl)cc1)C(=O)O)c1ccccc1 (stereo not drawn)	-8	-154	-22	22*	-178	-268
N#CCCN(C(=O)COC(=O)c1cc(=O)[nH]c2ccccc12)c1ccccc1	-5	13	-6	-8	10	25
CC1=CC(=O)C=C/C1=C(/c1ccc(O)cc1C)c1ccccc1S(=O)(=O)O	28	79*	6	4	9	7
CCc1ccc2[nH]c3nc(SCCN4CCOCC4)nnc3c2c1	-17	-63	-1	1	-245	-21
Cc1ccccc1Oc1ccc2c(c1)[C@@H]1C[C@H](N(C)C(=O)NC3CCCCC3)[C@H]([C@H](C)O)C(=O)N1CC2	13	-1	0	-6	-17	/
COc1cccc2sc3ccc(C#CC4(O)CCCCC4)cc3c(=O)c12	-35	-162	-14	-1	-278	-107
COc1ccc2c(-c3ccc(SC)cc3)c(-c3ccc(S(C)(=O)=O)cc3)sc2c1	0	5	-22	1	12	6
Cc1ccc(-c2cccc(C(=O)NCCc3ccccc3)n2)c2ccccc12	37	-49	-23	-7	-58	3
O=C(NC(c1ccc(Cl)cc1)c1c(O)ccc2ccccc12)c1ccccc1 (stereo not drawn)	64*	58*	-62*	-5	20	/
CC(C)(C)C1CCc2c(sc3nc(SCC(=O)O)nc(N)c23)C1 (stereo not drawn)	-5	-83	7	3	55*	-1
COC(=O)N/N=C(C)\C=C\c1ccco1	18	-6	-10	14	-2	17
Cc1cc2c(cc1C)N(C(=O)CCl)CC(=O)N2	25	27	-21	14	6	/
Cc1noc(C)c1S(=O)(=O)N(C)C[C@H]1OCc2cnnn2CCCC(=O)N([C@H](C)CO)C[C@H]1C	-14	-8	-5	-1	-1	/
COc1cc2ccnc(C=O)c2cc1OC	86*	28	-26	-1	6	/
O=C(Nc1ccc2c(c1)OCCO2)c1ccc(NC(=O)C2CCCO2)cc1 (stereo not drawn)	14	-66	-6	3	58*	-10
Cc1ccccc1C(OCCN(C)C)c1ccccc1 (stereo not drawn)	0	-13	20	27*!	-8	19
CC(C)(C)C1CCc2c(sc(NC(=O)CSc3ncn[nH]3)c2C#N)C1 (stereo not drawn)	44	-7	-23	-11	27	32
SMILES	CF NFkB inh	Peg3 promoter	KKLEB tox	ABHD5-PLIN5 inh	HIF-2a block	Mdm2-MdmX inh
c1ccc(CCNc2ccnc3cc4ccccc4cc23)cc1	-11	106*	0	18	-3	/
C=C1CCC[C@]2(C)C[C@H]3OC(=O)C(CNC(CC)CO)[C@H]3CC12 (stereo partly drawn)	37	-60	-1	14	19	42
COc1ccc(/C=C/C(=O)c2ccccc2)cc1COc1ccc(F)cc1	-1	41	-8	22*	2	9
CCOc1ccc(N=C2NC(=O)/C(=C/C(=O)OC)S2)cc1	-15	-4	-4	23*	9	7
CN(C(=O)c1cnc(N2CCN(c3ncccn3)CC2)c2ccccc12)c1ccc(Cl)cc1	14	62*	-1	-1	18	-5
N#C/C(=C\c1ccc([N+](=O)[O-])cc1)c1ccccn1	10	-245	-13	14	-231	-52
O=C(CN1C(=O)/C(=C/c2ccccc2)Sc2ccccc21)NCCCN1CCOCC1	8	12	-9	3	4	10
O=C(CN1C(=O)CNC1=O)Nc1ccc(Cl)cc1	-6	16	-9	3	12	-3
Cc1oc(C(C)(C)C)cc1C(=O)Nc1cccc(/C=C\C(=O)O)c1	7	-32	-1	23*	-18	0
Cc1ccc(C)c(S(=O)(=O)N2CCN(C(=O)/C=C/c3ccco3)CC2)c1	21	-1	0	43*	15	-5
CCN1CCN(c2ccc(S(=O)(=O)N3CCCCC3)cc2NC(=O)CC(C)c2ccccc2)CC1 (stereo not drawn)	-7	2	-8	1	0	18
Cc1cc(N2CCN(C(=O)c3ccco3)CC2)n2ncc(-c3ccccc3)c2n1	-3	-203	-7	8	-194	3
Cc1ccc(NC(=O)CSc2nnc(-c3cnccn3)n2Cc2ccco2)cc1	7	14	-1	8	18	24
CCN(CC)CCCNC(=O)c1[nH]c2ccccc2c1Sc1ccc(Cl)cc1	9	65*	-25	12	23	11
NC(=O)C1CCN(C(=O)/C=C/c2ccccc2[N+](=O)[O-])CC1	8	-6	-2	1	7	-8
CCN(CC)S(=O)(=O)c1cc(NC(=O)CCn2[nH]c(=O)ccc2=O)ccc1C	4	10	-6	-2	7	3
Cc1ccc(-c2nc3ccccc3[nH]2)cc1NC(=O)c1ccc2c(c1)OCO2	-4	-7	14	0	-66	16
O=C1C(Cl)=C(NCCCO)C(=O)c2ccccc21	8	-12	-8	-16	72*	48
